Measured values: PubChem BioAssay (NCATS)
Several values for one entry are separate records, joined by “and”; a condition that tells them apart may be missing. Equal entries are not always repeated. Results filed as inconclusive are left out. Activity calls are given as the source filed them. Unless noted, calls follow the shape of the full dose curve.

Assays:
[1] = target: Glucocorticoid receptor (Homo sapiens) (UniProt P04150); assay: qHTS assay for small molecule antagonists of glucocorticoid receptor signaling (AID 588533; active = well fitted inhibition curve with a large enough effect in the signal ratio, with a control signal flat, not every such curve was filed as active; the % refers to the signal ratio;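 also: cells stimulated with 2 nM dexamethasone as agonist; % is scaled to controls: 0 for no effect and ±100 for the full control effect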)
How it was run: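 Antagonist-mode qHTS: compound titrations added to GRE-bla HeLa cells, then dexamethasone 2 nM final; 18 h, 37 C. CCF4 FRET fluorescence normalized to dexamethasone and DMSO; IC50 from Hill fit.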

[2] = target: Vitamin D3 receptor (Homo sapiens) (UniProt P11473); assay: qHTS assay for small molecule agonists of vitamin D receptor signaling (AID 588543);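 also: 0% = DMSO basal and 100% = reference agonist control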
How it was run: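 GeneBLAzer VDR-UAS-bla HEK293T cells in 2% charcoal-stripped FBS medium were dosed with compound titrations for 16 h at 37 °C; CCF4 β-lactamase readout (405 nm ex, 460/530 nm em). EC50 and efficacy from Hill fits, normalized to 50 nM calcitriol (100%) and DMSO (0%).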

[3] = qHTS assay for small molecule agonists of the antioxidant response element (ARE) signaling pathway (AID 651741; active = well fitted activation curve with a large enough effect in the signal ratio; the % refers to the signal ratio; also: potency is read from the fitted curve at half-maximal effect; as to activation: % of control where 0% means no effect)
How it was run: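 Compounds in DMSO are pinned onto HepG2 ARE-bla cells (2,000/well) that were preincubated 5 h; plates stay 16 h at 37 C, then beta-lactamase activity is detected with LiveBLAzer B/G substrate by fluorescence.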

[4] = qHTS assay for small molecule activators of the p53 signaling pathway (AID 651743; active = well fitted activation curve with a large enough effect in the signal ratio, not every such curve was filed as active; the % refers to the signal ratio; also: series mostly up to about 92 µM; % of control where 0% means no effect); settings: HCT-116 p53RE-bla, beta-lactamase FRET ratio, 16 h; activation: hits give high values
How it was run: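 Cell-based beta-lactamase reporter (p53 response elements, HCT-116 background). After a 5-hour preincubation, cells received compound for 16 hours at 37 C; substrate development ran 2 hours at room temperature.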

[5] = qHTS assay for small molecule agonists of the antioxidant response element (ARE) signaling pathway measured by Nrf2-dependant transcriptional activity (AID 720636; active = well fitted activation curve with a large enough effect in the repeat runs;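 also: HepG2 cells with an ARE-driven luciferase reporter; % of control where 0% means no effect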)
How it was run: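 Cells: ARE-luc HepG2 with Nrf2-responsive luciferase. Medium contained 1% dialyzed FBS. Compound exposure lasted 16 hr at 37 C and 5% CO2, followed by ONE-Glo luciferase detection.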

[6] = target: Peroxisome proliferator-activated receptor delta (Homo sapiens) (UniProt Q03181); assay: qHTS assay for small molecule antagonists of peroxisome proliferator-activated receptor delta signaling (AID 588535; active = well fitted inhibition curve with a large enough effect in the signal ratio, with a control signal flat, not every such curve was filed as active; the % refers to the signal ratio)
How it was run: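 Reporter: UAS-bla under PPAR-delta response element, HEK293T host. Medium: 2% charcoal/dextran FBS. Dosing: titration, 18 hrs, 37 C. Detection: CCF4, 2 hrs RT, 405 ex/460 and 530 em.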

[7] = target: Peroxisome proliferator-activated receptor gamma (Homo sapiens) (UniProt P37231); assay: qHTS assay for small molecule antagonists of peroxisome proliferator-activated receptor gamma signaling (AID 588537; active = well fitted inhibition curve with a large enough effect in the signal ratio, with a control signal flat, not every such curve was filed as active; the % refers to the signal ratio;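 also: reporter cells co-stimulated with 50 nM rosiglitazone agonist during compound treatment; % of control where 0% means no effect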)
How it was run: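 We seeded GeneBLAzer HEK293 reporter cells at 3000 per well, allowed 6-6.5 h attachment at 37 C, then co-treated with test compound titrations and 50 nM rosiglitazone overnight (16 h). Inhibition was quantified from 460/530 nm emission ratios.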

[8] = target: Bile acid receptor (Homo sapiens) (UniProt Q96RI1); assay: qHTS assay for small molecule antagonists of farnesoid X receptor signaling (AID 588526); also: % is scaled to controls: 0 for no effect and ±100 for the full control effect
How it was run: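 Concentration-response titrations were fitted to the Hill equation for half-maximal inhibition and maximal response, with data normalised to 50 uM chenodeoxycholic acid and DMSO control wells. Cells: FXR-UAS-bla HEK293T, dialyzed FBS.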

Peroxisome proliferator-activated receptor gamma (Homo sapiens), sequence (P37231 whole entry, looked up): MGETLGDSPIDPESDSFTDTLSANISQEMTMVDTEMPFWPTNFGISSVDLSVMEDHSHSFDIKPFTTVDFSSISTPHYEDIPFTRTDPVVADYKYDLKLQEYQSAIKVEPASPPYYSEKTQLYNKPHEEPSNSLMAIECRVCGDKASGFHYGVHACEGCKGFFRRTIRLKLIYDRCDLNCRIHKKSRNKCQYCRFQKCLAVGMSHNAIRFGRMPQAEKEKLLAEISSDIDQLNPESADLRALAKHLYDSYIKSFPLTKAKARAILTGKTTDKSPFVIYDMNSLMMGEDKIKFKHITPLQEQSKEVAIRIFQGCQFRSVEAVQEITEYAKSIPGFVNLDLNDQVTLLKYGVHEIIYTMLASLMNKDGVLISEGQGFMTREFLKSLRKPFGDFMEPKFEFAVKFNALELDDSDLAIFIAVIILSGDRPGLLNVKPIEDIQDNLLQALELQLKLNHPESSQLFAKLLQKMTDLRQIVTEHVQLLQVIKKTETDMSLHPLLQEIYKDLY
Bile acid receptor (Homo sapiens), sequence (Q96RI1 whole entry, looked up): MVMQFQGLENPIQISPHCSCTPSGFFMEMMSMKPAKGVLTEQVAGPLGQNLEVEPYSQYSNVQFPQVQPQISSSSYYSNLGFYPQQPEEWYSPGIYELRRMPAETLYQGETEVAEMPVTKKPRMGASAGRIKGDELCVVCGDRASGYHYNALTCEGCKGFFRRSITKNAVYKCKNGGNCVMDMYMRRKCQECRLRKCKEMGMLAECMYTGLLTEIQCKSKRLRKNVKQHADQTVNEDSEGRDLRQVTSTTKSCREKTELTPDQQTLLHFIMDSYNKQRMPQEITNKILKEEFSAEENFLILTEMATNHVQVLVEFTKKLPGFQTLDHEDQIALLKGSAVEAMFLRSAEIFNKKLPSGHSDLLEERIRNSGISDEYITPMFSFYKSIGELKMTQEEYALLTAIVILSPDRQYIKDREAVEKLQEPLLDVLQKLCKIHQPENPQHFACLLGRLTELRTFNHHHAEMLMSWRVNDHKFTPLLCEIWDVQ
Vitamin D3 receptor (Homo sapiens), sequence (P11473 whole entry, looked up): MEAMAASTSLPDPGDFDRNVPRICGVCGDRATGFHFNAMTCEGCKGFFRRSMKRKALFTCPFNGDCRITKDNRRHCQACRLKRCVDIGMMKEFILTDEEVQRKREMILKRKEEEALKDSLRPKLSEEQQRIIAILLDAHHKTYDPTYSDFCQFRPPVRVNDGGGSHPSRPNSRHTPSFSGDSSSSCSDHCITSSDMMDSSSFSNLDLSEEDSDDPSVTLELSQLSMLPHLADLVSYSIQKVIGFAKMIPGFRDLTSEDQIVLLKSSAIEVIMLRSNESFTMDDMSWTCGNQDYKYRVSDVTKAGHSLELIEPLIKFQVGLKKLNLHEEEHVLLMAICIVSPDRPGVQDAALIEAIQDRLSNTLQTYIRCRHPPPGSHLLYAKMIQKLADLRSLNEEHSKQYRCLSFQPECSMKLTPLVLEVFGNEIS
Glucocorticoid receptor (Homo sapiens), sequence (P04150 whole entry, looked up): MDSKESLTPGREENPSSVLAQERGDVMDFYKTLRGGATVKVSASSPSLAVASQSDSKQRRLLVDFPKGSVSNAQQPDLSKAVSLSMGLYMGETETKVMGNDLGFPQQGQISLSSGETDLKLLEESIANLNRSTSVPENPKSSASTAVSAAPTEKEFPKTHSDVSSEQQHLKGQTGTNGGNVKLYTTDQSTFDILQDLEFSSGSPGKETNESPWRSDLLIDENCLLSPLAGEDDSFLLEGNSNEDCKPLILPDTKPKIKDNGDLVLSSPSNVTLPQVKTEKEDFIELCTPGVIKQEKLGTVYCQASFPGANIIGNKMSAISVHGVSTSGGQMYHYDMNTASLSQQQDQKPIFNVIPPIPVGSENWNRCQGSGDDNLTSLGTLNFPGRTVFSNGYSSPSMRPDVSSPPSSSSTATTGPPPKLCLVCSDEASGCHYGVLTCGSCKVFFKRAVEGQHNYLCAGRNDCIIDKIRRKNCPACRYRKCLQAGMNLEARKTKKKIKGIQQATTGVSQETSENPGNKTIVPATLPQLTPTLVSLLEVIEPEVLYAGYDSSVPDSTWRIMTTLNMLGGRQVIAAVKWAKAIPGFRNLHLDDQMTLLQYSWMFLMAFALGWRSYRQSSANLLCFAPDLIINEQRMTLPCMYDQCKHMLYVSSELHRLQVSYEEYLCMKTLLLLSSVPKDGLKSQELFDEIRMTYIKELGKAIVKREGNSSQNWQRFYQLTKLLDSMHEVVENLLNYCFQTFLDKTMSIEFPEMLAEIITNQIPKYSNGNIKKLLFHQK
Peroxisome proliferator-activated receptor delta (Homo sapiens), sequence (Q03181 whole entry, looked up): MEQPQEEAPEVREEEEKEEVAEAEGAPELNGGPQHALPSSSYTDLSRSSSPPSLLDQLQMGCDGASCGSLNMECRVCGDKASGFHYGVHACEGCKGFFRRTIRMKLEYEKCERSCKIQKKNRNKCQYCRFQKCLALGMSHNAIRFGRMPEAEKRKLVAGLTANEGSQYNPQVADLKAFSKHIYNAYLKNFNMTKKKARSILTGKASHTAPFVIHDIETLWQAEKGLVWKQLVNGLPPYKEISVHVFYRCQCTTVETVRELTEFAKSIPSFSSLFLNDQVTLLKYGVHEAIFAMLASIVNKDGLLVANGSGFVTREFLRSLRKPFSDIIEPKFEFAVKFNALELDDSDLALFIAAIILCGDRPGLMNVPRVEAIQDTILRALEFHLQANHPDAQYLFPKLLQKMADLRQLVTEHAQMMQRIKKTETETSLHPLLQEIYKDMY

CCOC(=O)CC(O)(CC(=O)OCC)C(=O)OCC
inactive: Potency [1] | outcome [2] | Potency [3] | activation [4] -0.036% | Potency [5]

C/C(=C\C(C)CC(C)CC(C)C)C1CC(=O)OC1=O (configuration not stated)
inactive: Potency [6] | outcome [2]

CC/C=C\CCOC(=O)c1ccccc1O
inactive: Potency [6] | Potency [7] | outcome [2] | Potency [3] | activation [4] -5.63% | Potency [5]

CC(C)(C)C1CCC(O)CC1 (configuration not stated)
inactive: Potency [1] | Potency [6] | Potency [7] | outcome [2] | activation [4] -3.97%

Cc1cc(C)c(N)c(Cl)c1
inactive: Potency [1] | Potency [6] | Potency [7] | activation [4] -7.91%

OC1CCCCCCCCCCC1
inactive: Potency [1] | Potency [6] | Potency [7] | Potency [3] | activation [4] 4.17% | Potency [5]

O=C(O)C(c1ccc(Cl)cc1)c1ccc(Cl)cc1
inactive: Potency [8] | Potency [6] | outcome [2] | Potency [5]

c1ccc(OCCOc2ccccc2)cc1
inactive: Potency [1] | Potency [6] | Potency [7] | outcome [2] | Potency [3] | activation [4] 2.08%

C=CC(=O)OCC[N+](C)(C)C
inactive: Potency [8] | Potency [7] | outcome [2] | Potency [3] | activation [4] 2.09% | Potency [5]

C[Si]1(C)O[Si](C)(C)O[Si](C)(C)O[Si](C)(C)O[Si](C)(C)O1
inactive: Potency [1] | Potency [7] | outcome [2] | Potency [3] | activation [4] 1.25% | Potency [5]

O=S(=O)(O)c1ccc(N=Nc2c(O)ccc3cc(S(=O)(=O)O)ccc23)cc1
inactive: Potency [6] | outcome [2] | Potency [5]

O=[N+]([O-])C(CO)(CO)CO
inactive: Potency [6] | Potency [7] | activation [4] 7.94%

CCCCOCCOCCOC(C)=O
inactive: Potency [1] | Potency [6] | outcome [2] | Potency [3] | activation [4] -0.502% | Potency [5]

CCCCOCCOCCOCCO
inactive: Potency [6] | Potency [7] | outcome [2] | Potency [3] | activation [4] 2.9% | Potency [5]

Nc1nc(N)nc(-c2ccccc2)n1
inactive: Potency [1] | Potency [6]

CCCCCCCCCCCC(=O)N(C)CC(=O)O
inactive: Potency [5]

OCC(CO)(CO)COCC(CO)(CO)CO
inactive: Potency [8] | Potency [7] | outcome [2] | Potency [3] | activation [4] -2.73% | Potency [5]

CC(=O)OC(C)(C)C1CC=C(C)CC1 (configuration not stated)
inactive: Potency [6] | Potency [7] | Potency [3] | activation [4] -1.29% | Potency [5]

CN(C)C(=O)Nc1ccccc1
inactive: Potency [6] | Potency [7] | outcome [2] | Potency [5]

CC(C)CCCCCOC(=O)CS
inactive: Potency [1] | Potency [7] | Potency [3] | Potency [5]

CC1=CC2C3CC(C=C3C)C2C1 (configuration not stated)
inactive: Potency [1] | Potency [7] | outcome [2] | Potency [3] | Potency [5]

CC(C)OB(OC(C)C)OC(C)C
inactive: Potency [1] | Potency [7] | outcome [2] | Potency [3] | activation [4] 0.574% | Potency [5]

CC1(C)CC(N)CC(C)(CN)C1 (configuration not stated)
inactive: Potency [1] | Potency [6] | Potency [3] | activation [4] -1.29% | Potency [5]

C=CCCCCCCCCC=O
inactive: Potency [1] | Potency [6] | Potency [7] | outcome [2]

Fc1ccc(Br)cc1
inactive: Potency [1] | Potency [7] | activation [4] -1.54% | Potency [5]

Cc1ccc(S(=O)(=O)N=C=O)cc1
inactive: Potency [1] | Potency [6] | Potency [7] | outcome [2] | Potency [3] | activation [4] -3.48%

CCCC/C=C/CCCCO
inactive: Potency [1] | Potency [7] | outcome [2] | Potency [3] | Potency [5]

C=CC(=O)NC(C)(C)CS(=O)(=O)O
inactive: Potency [6] | Potency [7] | outcome [2] | Potency [3] | activation [4] 2.63% and -4%

CCCCCCCCCCCCCO
active: Potency [3] 48.6 µM
inactive: Potency [1] | Potency [6] | Potency [7] | outcome [2] | activation [4] -3%

O=[N+]([O-])c1ccc2c(c1)Cc1ccccc1-2
inactive: Potency [1] | Potency [6] | Potency [7] | activation [4] 4.31%

c1cc(-c2ccncc2)ccn1
inactive: Potency [7] | outcome [2] | Potency [5]

O=C(OCC1CCC2OC2C1)C1CCC2OC2C1 (configuration not stated)
inactive: Potency [1] | Potency [7] | outcome [2] | activation [4] 2.61% | Potency [5]

CCCCCCCC(=O)OC
inactive: Potency [6] | Potency [7] | outcome [2] | Potency [3] | activation [4] 3.63% | Potency [5]

COC(=O)c1ccccc1C(=O)O
inactive: Potency [7] | outcome [2] | Potency [3] | activation [4] -3.42% | Potency [5]

OCCOCCOCCOCCO
inactive: Potency [1] | Potency [6] | outcome [2] | Potency [3]

c1ccc(-c2ccc(-c3ccccc3)cc2)cc1
inactive: Potency [1] | Potency [6] | Potency [7] | outcome [2]
